ELG1 repair inh = ELG1-dependent DNA repair inhibition; HEK293T ELG1-luciferase reporter, luminescence, 16 h; DNA damage induced by 5-fluorouridine; Potency, µM (doses to about 46.1 µM), hits mostly inhibitors; hit rate 2.3% among 330,000; also: nearly all actives have a fitted effect of over 55% in size
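5-Fluorouridine DNA damage + compound/DMSO, 2,000 cells/well, 16 h, 37 °C/5% CO2. ONE-Glo, 30 min RT, luminescence. Readout = decrease in reporter signal.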
DT40 TDP1 no CPT = qHTS for Inhibitors of human tyrosyl-DNA phosphodiesterase 1 (TDP1): qHTS in cells in absence of CPT; DT40 Tdp1-/- hTDP1 cells, no CPT, ATP luminescence, 48 h; Potency, µM (highest dose often 46.2 µM), actives largely listed as inhibitors; hit rate 15% among 420,000; AID 686978, 2013; also: nearly all actives have a fitted effect of over 55% in size
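Readout: luminescence from CellTiter-Glo after 30 min in the dark at RT. Cells: DT40 Tdp1-/- with stable hTDP1, 400/well. Exposure: compounds alone, ≥48 hr, 37 °C.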
RORgamma inh = inhibitors of mouse ROR gamma transcriptional activity | P51450 | Drosophila S2 Gal4-RORgamma UAS-luciferase reporter, 20 h | Potency, µM (top dose mostly 53.6 µM), usual class: inhibitors | hit rate 5.4% among 310,000; also: nearly all actives have a fitted effect of over 60% in size
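Stably transfected Drosophila Schneider cells are the test system, with ROR gamma fused to Gal4 and luciferase under UAS control; luminescence is read after 20 hr of 700 uM copper sulfate induction at ambient temperature.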
12-LOX inh = blocks human arachidonate 12S-lipoxygenase; P18054; purified 12hLO, xylenol orange hydroperoxide absorbance; Potency, µM (top dose mostly 108 µM), most hits filed as inhibitors; hit rate 1.1% among 580,000
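Purified human 12hLO at 150 nM in 25 mM Hepes, 0.01% Triton X-100, pH 7.0, preincubated 15 min at room temperature with compound. Reaction started with 40 uM arachidonic acid, 30 min at room temperature. Hydroperoxide measured by Fe-xylenol orange, 573/405 nm absorbance ratio.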
DT40 TDP1 CPT = DT40-hTDP1 cell growth loss with CPT; Potency, µM (titrated, usually from 46.2 µM), usual class: inhibitors; chicken DT40 Tdp1-/-;hTDP1 cells + 20 nM CPT, ATP luminescence, 48 h; AID 686979; hit rate 12% among 420,000; also: nearly all actives have a fitted effect of over 55% in size
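Cell growth measured by CellTiter-Glo luminescence after a minimum 48 h, 37 C compound exposure with 20 nM CPT in Tdp1-knockout DT40 cells stably expressing hTDP1, seeded 400/well; qHTS titration format.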
Gal4-VP16 FLuc = counter-screen for ROR gamma inhibitors: Gal4-VP16 reporter; AID 2546; Drosophila S2 Gal4-VP16 UAS-luciferase, luminescence, 20 h; Potency, µM (top dose mostly 53.6 µM), actives largely listed as inhibitors; hit rate 3.5% among 310,000;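 also: Gal4-VP16 expression switched on by copper sulfate through the metallothionein promoter; nearly all actives have a fitted effect of over 50% in size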
A number is an active result; n = inactive; u = inconclusive; x = no result given; [ ] = remark or other dose. The list is not random: actives were taken first. Their share in the collection is about 15%. Calls follow the shape of the dose curve; as a rule, active = well fitted curve in the direction sought with a large enough effect; inconclusive = small, poorly fitted or top-dose-only effect, or another doubt; inactive = no such curve, though single readings can be large; an effect the other way counts as inactive or inconclusive.

SMILES	ELG1 repair inh	DT40 TDP1 no CPT	RORgamma inh	12-LOX inh	DT40 TDP1 CPT	Gal4-VP16 FLuc
CCOC(=O)c1c(NC(=O)CSc2nncs2)sc(C)c1-c1ccccc1	u	u	n	n	u	0.45µM
CCOc1cc(N2CCOCC2)c(OCC)cc1NC(=O)Cc1ccccc1	n	u	n	n	n	n
O=C(CN1CCOCC1)N1CC2CC(C1)[C@H]1CCCC(=O)N1C2 (some centres undefined)	x	x	x	n	x	x
COc1ccc(C(C(=O)NC2CCCC2)N(C(=O)c2snc(-c3ccc(F)cc3)c2N)c2ccc(OC)cc2)cc1 (centres undefined)	n	3.66µM	n	n	8.2µM	n
COc1ccc(-n2nc(C(=O)NCC(=O)Nc3ccccn3)c3ccccc3c2=O)cc1	n	n	n	n	n	n
Cc1ccc(C2=NN(S(C)(=O)=O)C(c3ccc4c(c3)OCO4)C2)cc1 (centres undefined)	u	13µM	n	n	20.6µM	n
COc1ccccc1C(=O)N1CCC2(CC1)CC(=O)Nc1ccccc1O2	x	x	x	n	x	x
Cc1nn(-c2ccccc2)c(N2CCCC2)c1/C=N/NC(=S)Nc1ccccc1C(F)(F)F	u	u	1.4µM	35µM	u	1µM
O=C(CC(SCCO)c1ccc(F)cc1)c1ccco1 (centres undefined)	n	16µM	u	n	18µM	n
CCCN(CCC)c1nc2ccccc2nc1C(C#N)C(=O)OC(C)COC (centres undefined)	n	23.1µM	n	n	23.1µM	n
CC(=O)c1ccc(OCc2ccccc2)cc1O	x	x	x	n	x	x
Cc1cc(N2CCN(c3cccc(C(F)(F)F)c3)CC2)n2nc(-c3ccccc3C)nc2n1	x	16µM	x	n	18µM	x
O=C(Nc1ccccc1N1CCCC1)c1cc(Cl)ccc1Cl	n	n	n	n	n	n
COc1cc(CN2C[C@@H](CO)O[C@@H](n3cnc4c(NCc5ccc(F)cc5)ncnc43)C2)cc(OC)c1OC	x	u	x	n	16.4µM	x
Cc1nccn1CCN(C)c1ccc(-c2nc(COc3ccccc3)no2)cn1	x	x	x	n	x	x
COc1ccc(C(=O)NC2CCN(c3cnn(CC4CC4)c(=O)c3)CC2)c(OC)n1	x	x	x	n	x	x
COc1ccc(Nc2cnc3ccc(-c4cccc(CO)c4)nn23)cn1	x	x	x	n	x	x
COc1ccc(C2=NNC(c3cc(Cl)cc4c3OCOC4)C2)c(O)c1 (centres undefined)	u	x	n	x	x	n
CCC(C)C(=O)Nc1nc(C)c(-c2csc(Nc3cc(OC)ccc3OC)n2)s1 (centres undefined)	u	15µM	u	u	16µM	u
CCOC1CCCc2oc(-c3ccc(OC)cc3)c(C#CCCO)c21 (centres undefined)	x	16.4µM	x	n	u	x
COc1cc(CNc2ncnc3c2ncn3[C@H]2CN(Cc3ccc(F)cc3)C[C@@H](CO)O2)cc(OC)c1OC	x	u	x	n	20.6µM	x
O=C(C1CCC(CNS(=O)(=O)c2ccc(Br)s2)CC1)N1CCN(c2ccccc2)CC1 (centres undefined)	x	u	x	u	4.6µM	x
CCCCN(C)CCNC(=O)CCn1nc(-c2ccc(C)cc2)ccc1=O	n	n	n	n	21µM	n
COc1ccc(CN2C[C@@H]3C(=O)N(CCN4CCc5ccccc5C4)C(=O)[C@@H]3C2)c(OC)c1	x	x	x	n	x	x
Cn1c(-c2sccc2OCc2ccc(Cl)cc2Cl)n[nH]c1=S	n	u	2.82µM	28.2µM	u	7.08µM
CCC(=O)N[C@@H]1Cc2ccccc2[C@@H](c2ccccc2)C1	x	u	n	n	u	8.9µM
COc1cc2c(cc1OC)-c1c(c(C(=O)Nc3cccnc3)nn1-c1ccccc1)C2	x	x	x	n	x	x
CC(C)n1nc(OC(C)(C)C(=O)NC2CCOCC2)c2cc(CN3CCOCC3)ccc21	x	x	x	n	x	x
CC1CN(C(=O)COC(=O)CSc2ccc([N+](=O)[O-])cc2)CC(C)O1 (centres undefined)	n	n	x	n	n	x
